This passage reports composite z-score and z-score results from PubChem BioAssay.

Experiment [1] concerns PRMT1 (protein arginine N-methyltransferase 1). As to the kind of experiment: PRMT1 binders on small-molecule microarrays, primary screen, biochemical, small-molecule microarray, 635 nm fluorescence (AID 1088).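 Note: binding of Prmt1 protein to compounds spotted on small-molecule microarray slides.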 Particulars: small-molecule microarray binding, higher = more signal.
A short description of experiment [2]: yeast growth modulation, basal conditions, primary screen, YJM789 clinical isolate, OD600, 24 h (AID 1089).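 Note: growth of clinical yeast isolate S. cerevisiae YJM 789 seeded 1000 cells per well; test concentration not given here.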 Particulars: S. cerevisiae YJM789 growth, higher = more signal, called active from +8 up or from −8 down.
The nature of experiment [3]: fission yeast growth modulation, primary screen, strain 972, OD600, 24 h, no modulator (AID 1090).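 Note: basal condition with compound alone and no growth modifier present; test concentration not given here.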 The conditions noted are these: S. pombe 972 growth, higher = more signal, called active from +8 up or from −8 down.
The nature of experiment [4]: S. cerevisiae growth modulation with rapamycin, primary screen, strain BY4716, OD600, 96 h (AID 1091). Note: test concentration not given here. Particulars: higher = more signal, called active from +8 up or from −8 down.
In experiment [5] the target is Torsin-1A-interacting protein 2 (Homo sapiens) (UniProt Q8NFQ8). As to the kind of experiment: LULL1 binders on small-molecule microarray, primary screen, cell lysate, human LULL1 lysate, 635/667 nm fluorescence (AID 1092).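 Note: probe is lysate of COS7 cells overexpressing human LULL1; score merges per-feature 667 nm fluorescence with signal-to-noise.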 Particulars: hLULL1 lysate binding, 635 nm fluorescence, higher = more signal.
The nature of experiment [6]: E. coli growth modulation, two-sided OD650, primary screen, E. coli filamentation project, strain DRC41, 24 h (AID 1093).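 Note: MC1000 strain lacking acrAB efflux and sulA so SOS filamentation is blocked; test concentration not given here.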 Particulars: OD650, 24 h, higher = more signal, called active from +8 up or from −8 down.
Experiment [7] can be described thus: small-molecule microarray binders of probe aLefty2, primary screen, biochemical, biotinylated probe, 635/667 nm fluorescence (AID 1094).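 Note: score merges spot fluorescence near 667 nm with spot signal-to-noise ratio.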 Particulars: higher = more signal.
Experiment [8] concerns Noggin (protein binding on small-molecule microarray). As to the kind of experiment: Noggin binders on small-molecule microarray, primary screen, biochemical, 635/667 nm fluorescence (AID 1095).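 Note: score merges 667 nm feature fluorescence with signal to noise over triplicate slides.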 Particulars: 635 nm fluorescence, higher = more signal.
For experiment [9], the target named is Neurogenic locus notch homolog protein 3 (Homo sapiens) (UniProt Q9UM47). As to the kind of experiment: NOTCH3 binders on small-molecule microarray, primary screen, biochemical, 635/667 nm fluorescence (AID 1096). The conditions noted are these: NOTCH3 binding, 635 nm fluorescence, higher = more signal.
A short description of experiment [10]: small-molecule microarray binders of probe aEGFR, primary screen, biochemical, biotinylated probe, 635/667 nm fluorescence (AID 1097).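 Note: probe is a biotinylated anti-EGFR antibody binding compounds printed on slides; score combines fluorescence near 667 nm and signal to noise of each spot.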 Particulars: higher = more signal.
Experiment [11] concerns Plasmodium falciparum Sir2 (PF13_0152, Sir2A). As to the kind of experiment: pfSir2 binders on small-molecule microarrays, primary screen, biochemical, small-molecule microarray, 635 nm fluorescence (AID 1098).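 Note: score merges spot fluorescence intensity with its signal-to-noise ratio.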 Particulars: small-molecule microarray binding, fluorescence 635 nm; higher = more signal.
A short description of experiment [12]: small-molecule microarray binders of probe aDKK1, primary screen, biochemical, biotinylated probe, 635/667 nm fluorescence (AID 1099).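 Note: score merges 667nm spot fluorescence with signal to noise across triplicate slides; reference of the scale not given here.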 The conditions noted are these: higher = more signal.
Experiment [13] in a line: small-molecule microarray binders of probe aCHRDL2, primary screen, biochemical, biotinylated probe, 635/667 nm fluorescence (AID 1100). The conditions noted are these: higher = more signal.
Experiment [14] can be described thus: splicing luciferase reporter signal modulators, primary screen, spliceosome inhibition project, cell-based, HEK293, splice +/- reporter (AID 1101).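 Note: HEK293 cells carrying a splicing-competent luciferase reporter gene; test concentration not given here.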 The conditions noted are these: luminescence, 24 h, higher = more signal, called active from +8 up or from −8 down. On the technique in general: In a reporter assay the amount or activity of a reporter protein is the signal.

Experiment [15] concerns the target Fibroblast growth factor 10 (Homo sapiens) (UniProt O15520). The experiment in a line: FGF10 binders on small-molecule microarrays, primary screen, biochemical, small-molecule microarray, 635 nm fluorescence (AID 1102). Particulars: FGF10 binding, fluorescence 635 nm, higher = more signal.
Experiment [16] relates to glycogen synthase kinase-3 (GSK3A per assay name; protocol says GSK3B). As to the kind of experiment: GSK3 binders on small-molecule microarrays, primary screen, biochemical, small-molecule microarray, 635 nm fluorescence, GSK3A (AID 1103). Note: the record names both GSK3A and GSK3B. Particulars: small-molecule microarray binding, fluorescence 635 nm; higher = more signal.
Experiment [17] deals with Epidermal growth factor receptor (Homo sapiens) (UniProt P00533). As to the kind of experiment: EGFR binders on small-molecule microarrays, primary screen, biochemical, small-molecule microarray, 635 nm fluorescence (AID 1104).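 Note: score merges 667 nm emission intensity with spot signal to noise over triplicate slides.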 The conditions noted are these: EGFR binding, higher = more signal.
In experiment [18] the target is Follistatin-related protein 3 (Homo sapiens) (UniProt O95633). The experiment in a line: FSTL3 binders on small-molecule microarrays, primary screen, biochemical, small-molecule microarray, 635 nm fluorescence (AID 1105).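 Note: score merges emission near 667 nm and signal to noise per printed spot across three slides.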 Particulars: FSTL3 binding, higher = more signal.
Experiment [19] addresses Dickkopf-related protein 1 (Homo sapiens) (UniProt O94907). The experiment in a line: DKK1 binders on small-molecule microarrays, primary screen, biochemical, small-molecule microarray, 635 nm fluorescence scan (AID 1106).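 Note: score merges emission near 667 nm with signal to noise over three replicate slides.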 Particulars: DKK1 binding, higher = more signal.
For experiment [20], the system named is Inhibin beta A chain (activin A). The experiment in a line: INHBA (activin A) binders on microarrays, primary screen, biochemical, small-molecule microarray, 635 nm fluorescence scan (AID 1107).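 Note: mouse activin A protein probed at 4.33 µg/mL on printed slides; score merges bound-protein fluorescence near 667 nm with spot signal-to-noise.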 Particulars: small-molecule microarray binding, higher = more signal.

Active and inactive are the calls of the source.

Dickkopf-related protein 1 (Homo sapiens), sequence (O94907 whole entry, looked up): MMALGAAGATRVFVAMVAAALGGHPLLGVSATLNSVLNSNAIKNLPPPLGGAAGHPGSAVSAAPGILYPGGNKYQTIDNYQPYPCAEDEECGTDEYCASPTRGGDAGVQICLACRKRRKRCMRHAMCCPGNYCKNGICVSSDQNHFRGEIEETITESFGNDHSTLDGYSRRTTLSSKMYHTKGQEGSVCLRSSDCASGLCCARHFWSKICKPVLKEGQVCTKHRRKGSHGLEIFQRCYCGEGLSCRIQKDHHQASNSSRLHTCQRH
Neurogenic locus notch homolog protein 3 (Homo sapiens), sequence (Q9UM47 whole entry, looked up): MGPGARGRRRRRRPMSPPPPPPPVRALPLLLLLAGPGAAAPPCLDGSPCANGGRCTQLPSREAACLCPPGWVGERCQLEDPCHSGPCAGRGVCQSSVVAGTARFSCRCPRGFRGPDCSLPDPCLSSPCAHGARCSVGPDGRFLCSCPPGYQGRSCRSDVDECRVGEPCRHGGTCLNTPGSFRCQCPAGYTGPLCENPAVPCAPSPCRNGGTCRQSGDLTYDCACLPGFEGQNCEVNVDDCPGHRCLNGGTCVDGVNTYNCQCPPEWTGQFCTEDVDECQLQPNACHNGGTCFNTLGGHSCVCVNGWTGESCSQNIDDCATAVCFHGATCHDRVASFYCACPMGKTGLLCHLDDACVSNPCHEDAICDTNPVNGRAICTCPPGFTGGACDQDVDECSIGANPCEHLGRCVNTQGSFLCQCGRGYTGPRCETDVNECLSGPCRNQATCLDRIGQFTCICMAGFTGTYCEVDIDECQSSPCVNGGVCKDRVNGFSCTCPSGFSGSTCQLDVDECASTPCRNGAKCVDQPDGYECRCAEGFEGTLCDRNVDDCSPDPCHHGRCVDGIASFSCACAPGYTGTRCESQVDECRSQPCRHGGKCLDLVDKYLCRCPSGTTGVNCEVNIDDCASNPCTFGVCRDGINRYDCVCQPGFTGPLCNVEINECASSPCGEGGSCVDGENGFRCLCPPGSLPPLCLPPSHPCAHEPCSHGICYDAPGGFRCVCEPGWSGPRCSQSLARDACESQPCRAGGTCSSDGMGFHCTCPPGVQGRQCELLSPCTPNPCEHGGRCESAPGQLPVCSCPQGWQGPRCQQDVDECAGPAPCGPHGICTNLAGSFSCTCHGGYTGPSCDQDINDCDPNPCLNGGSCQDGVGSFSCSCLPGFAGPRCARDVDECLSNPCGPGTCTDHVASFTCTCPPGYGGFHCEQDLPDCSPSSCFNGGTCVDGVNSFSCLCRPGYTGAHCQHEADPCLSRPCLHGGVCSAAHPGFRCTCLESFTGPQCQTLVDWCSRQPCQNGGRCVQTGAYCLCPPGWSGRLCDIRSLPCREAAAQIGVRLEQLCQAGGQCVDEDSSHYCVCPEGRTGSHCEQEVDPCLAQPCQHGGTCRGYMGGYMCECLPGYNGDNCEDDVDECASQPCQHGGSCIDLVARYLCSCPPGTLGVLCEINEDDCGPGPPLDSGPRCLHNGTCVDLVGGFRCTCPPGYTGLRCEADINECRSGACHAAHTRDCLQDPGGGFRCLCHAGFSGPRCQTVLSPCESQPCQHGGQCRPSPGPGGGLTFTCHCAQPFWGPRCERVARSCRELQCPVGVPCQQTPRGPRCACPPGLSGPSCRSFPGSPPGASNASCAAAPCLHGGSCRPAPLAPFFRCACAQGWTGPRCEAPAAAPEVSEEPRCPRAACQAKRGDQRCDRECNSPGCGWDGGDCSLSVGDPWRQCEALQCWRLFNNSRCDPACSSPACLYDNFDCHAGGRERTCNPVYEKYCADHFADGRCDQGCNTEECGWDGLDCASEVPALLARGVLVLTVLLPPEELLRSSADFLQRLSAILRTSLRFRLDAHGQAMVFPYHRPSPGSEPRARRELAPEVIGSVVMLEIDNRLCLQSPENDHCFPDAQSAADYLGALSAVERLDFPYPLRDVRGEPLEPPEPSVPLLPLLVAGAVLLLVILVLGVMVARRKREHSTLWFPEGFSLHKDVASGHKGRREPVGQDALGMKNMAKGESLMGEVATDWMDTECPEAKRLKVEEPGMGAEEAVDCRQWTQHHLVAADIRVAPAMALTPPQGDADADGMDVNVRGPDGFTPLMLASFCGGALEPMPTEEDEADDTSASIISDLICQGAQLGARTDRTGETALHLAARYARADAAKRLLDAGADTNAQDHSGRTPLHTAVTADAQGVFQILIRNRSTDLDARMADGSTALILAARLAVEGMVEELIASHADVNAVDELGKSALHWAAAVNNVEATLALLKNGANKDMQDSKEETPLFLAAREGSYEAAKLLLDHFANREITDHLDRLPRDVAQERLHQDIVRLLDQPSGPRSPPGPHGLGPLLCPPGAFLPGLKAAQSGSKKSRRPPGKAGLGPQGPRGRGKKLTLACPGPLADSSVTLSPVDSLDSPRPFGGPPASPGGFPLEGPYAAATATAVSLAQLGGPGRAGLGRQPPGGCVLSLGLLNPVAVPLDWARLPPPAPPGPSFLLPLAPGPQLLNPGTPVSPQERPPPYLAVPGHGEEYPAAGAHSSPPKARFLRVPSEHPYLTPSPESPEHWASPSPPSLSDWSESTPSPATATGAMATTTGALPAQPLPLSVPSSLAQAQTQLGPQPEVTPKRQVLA
Follistatin-related protein 3 (Homo sapiens), sequence (O95633 whole entry, looked up): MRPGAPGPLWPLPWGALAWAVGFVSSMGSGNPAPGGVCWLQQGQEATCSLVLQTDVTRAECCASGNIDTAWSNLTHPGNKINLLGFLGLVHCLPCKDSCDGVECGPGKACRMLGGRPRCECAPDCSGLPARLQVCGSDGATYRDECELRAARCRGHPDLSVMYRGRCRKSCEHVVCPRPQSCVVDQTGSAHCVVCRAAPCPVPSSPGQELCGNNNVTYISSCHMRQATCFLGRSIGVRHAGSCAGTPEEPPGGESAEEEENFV
Fibroblast growth factor 10 (Homo sapiens), sequence (O15520 whole entry, looked up): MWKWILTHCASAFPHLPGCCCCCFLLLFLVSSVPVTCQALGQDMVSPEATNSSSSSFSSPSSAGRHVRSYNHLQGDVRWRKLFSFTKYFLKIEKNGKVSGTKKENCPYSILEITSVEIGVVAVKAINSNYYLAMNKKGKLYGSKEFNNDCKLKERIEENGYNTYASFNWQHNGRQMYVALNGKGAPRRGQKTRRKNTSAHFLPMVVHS
Epidermal growth factor receptor (Homo sapiens), sequence (P00533 whole entry, looked up): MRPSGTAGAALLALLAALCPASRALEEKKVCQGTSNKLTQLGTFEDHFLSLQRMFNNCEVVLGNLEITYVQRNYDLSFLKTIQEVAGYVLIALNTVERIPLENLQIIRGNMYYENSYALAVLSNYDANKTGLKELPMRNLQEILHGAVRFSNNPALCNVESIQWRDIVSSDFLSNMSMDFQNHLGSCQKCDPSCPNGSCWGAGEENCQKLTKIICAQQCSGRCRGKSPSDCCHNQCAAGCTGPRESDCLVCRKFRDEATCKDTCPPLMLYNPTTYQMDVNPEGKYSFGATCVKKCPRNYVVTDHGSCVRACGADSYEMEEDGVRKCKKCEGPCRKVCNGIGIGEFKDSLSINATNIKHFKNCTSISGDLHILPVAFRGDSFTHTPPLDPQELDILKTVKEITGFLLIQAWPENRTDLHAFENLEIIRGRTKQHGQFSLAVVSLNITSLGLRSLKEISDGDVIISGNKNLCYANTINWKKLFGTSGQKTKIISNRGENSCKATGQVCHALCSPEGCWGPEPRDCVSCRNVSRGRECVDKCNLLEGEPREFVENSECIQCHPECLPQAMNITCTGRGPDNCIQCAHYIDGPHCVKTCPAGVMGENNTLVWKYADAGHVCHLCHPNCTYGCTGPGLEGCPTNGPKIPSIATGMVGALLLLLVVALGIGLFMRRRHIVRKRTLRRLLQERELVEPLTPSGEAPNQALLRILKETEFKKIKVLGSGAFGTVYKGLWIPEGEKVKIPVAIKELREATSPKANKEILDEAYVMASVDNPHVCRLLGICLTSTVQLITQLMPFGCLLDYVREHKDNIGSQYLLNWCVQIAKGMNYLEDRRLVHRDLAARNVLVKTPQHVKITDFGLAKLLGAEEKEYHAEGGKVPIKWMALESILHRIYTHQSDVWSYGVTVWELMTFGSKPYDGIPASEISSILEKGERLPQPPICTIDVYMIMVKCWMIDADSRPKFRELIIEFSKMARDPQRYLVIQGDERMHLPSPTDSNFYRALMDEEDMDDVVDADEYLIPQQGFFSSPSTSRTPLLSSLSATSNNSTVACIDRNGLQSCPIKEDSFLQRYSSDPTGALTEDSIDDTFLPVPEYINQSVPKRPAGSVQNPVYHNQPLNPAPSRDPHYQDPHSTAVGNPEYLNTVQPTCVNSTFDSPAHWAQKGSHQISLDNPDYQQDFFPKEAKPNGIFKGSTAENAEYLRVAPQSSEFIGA
Torsin-1A-interacting protein 2 (Homo sapiens), sequence (Q8NFQ8 whole entry, looked up): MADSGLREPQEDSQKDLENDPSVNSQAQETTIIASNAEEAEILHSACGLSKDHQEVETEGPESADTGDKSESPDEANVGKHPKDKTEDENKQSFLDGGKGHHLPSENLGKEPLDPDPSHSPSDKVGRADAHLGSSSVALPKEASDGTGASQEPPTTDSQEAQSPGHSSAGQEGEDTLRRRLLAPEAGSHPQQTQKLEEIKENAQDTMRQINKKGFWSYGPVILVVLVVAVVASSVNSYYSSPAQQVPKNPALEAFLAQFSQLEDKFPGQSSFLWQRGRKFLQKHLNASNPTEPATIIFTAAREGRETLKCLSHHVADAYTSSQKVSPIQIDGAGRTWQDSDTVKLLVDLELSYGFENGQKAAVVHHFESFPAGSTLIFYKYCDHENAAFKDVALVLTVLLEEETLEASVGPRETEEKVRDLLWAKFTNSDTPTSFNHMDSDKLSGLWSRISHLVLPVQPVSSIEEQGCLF

`COc1cc(CO)cc(I)c1O[C@H]1C=C(C(=O)NCCO)C[C@@H](NCc2ccc(F)cc2)[C@@H]1O`: the composite z-score is 1.07 in experiment [1]; -0.135 in experiment [5]; -0.109 in [7]; 0.938 in experiment [8]; 0.305 in experiment [9]; -0.128 in experiment [10]. The composite z-score in experiment [11] was 0.935; in [12], -0.197; in experiment [13] it was -0.162; in [15], 1.43; in experiment [16] it was 0.191; in experiment [17], -0.0831. For the same molecule, the composite z-score in [18] was 0.991; in experiment [19], 0.978; in experiment [20], -0.144. Moreover, the z-score was 1.41 (inactive) in [2]; -9.13 (active) in experiment [3]; 0.388 (inactive) in [4]; 0.944 (inactive) in experiment [6]; -1.05 (inactive) in [14].

Consider `CC(C)C(=C=CC[C@H](O)c1ccc(OCCO)cc1)C[C@H](O)c1ccccn1`, for which the composite z-score in experiment [1] was 1.52; in experiment [5], 1.18; in experiment [7], -0.142; in [8], 1.28; in [9], 0.481; in experiment [10] it was -0.146. The composite z-score is 0.471 in experiment [11]; -0.0813 in experiment [12]; -0.233 in [13]; 0.275 in experiment [15]; 0.372 in experiment [16]; -0.511 in experiment [17]. Besides, the results for the composite z-score in [18], in experiment [19] and in experiment [20] were -0.11, -0.478 and -0.262, respectively. In addition, the z-score is 0.758 (inactive) in experiment [2]; -1.29 (inactive) in experiment [3]; -0.132 (inactive) in [4]; 0.714 (inactive) in experiment [6]; -0.544 (inactive) in [14].

As for `C=CCOC(=O)[C@H]1[C@@H]2C(=O)O[C@@H](c3ccccc3)[C@@H](c3ccccc3)N2[C@@H](c2ccc(OCCOC(=O)[C@H]3C[C@H]4C(=O)N[C@@H](CCCCNC(C)=O)C(=O)N4[C@H]3c3ccc(O)cc3)cc2)[C@]12C(=O)Nc1ccccc12`, the composite z-score is 1.54 in [1]; 2.27 in experiment [5]; 0.0557 in experiment [7]; 1.63 in experiment [8]; 0.991 in experiment [9]; -0.0509 in [10]. Moreover, the composite z-score in experiment [11] came out at 0.611; in experiment [12] it was 0.258; in experiment [13], 0.493; in [15], 0.776; in experiment [16] it was 1.28; in [17], 0.915. Also, the composite z-score in experiment [18] came to 0.932; in experiment [19], 1.31; in experiment [20], 0.351. Further, the z-score in experiment [2] is -5.42 (inactive); in [3], -1.54 (inactive); in experiment [4] it was 0.491 (inactive); in experiment [6], 3.05 (inactive); in experiment [14], -1.18 (inactive).

Regarding `CCCNC(=O)[C@@H]1c2ccccc2C(=O)N(C(C)C)[C@H]1c1ccc(CO)cc1`, the composite z-score was 0.541 in experiment [1]; 0.618 in [5]; -0.0458 in experiment [7]; -0.231 in experiment [8]; -0.421 in experiment [9]; -0.196 in experiment [10]. Further, the composite z-score was 0.32 in experiment [11]; 0.02 in experiment [12]; 0.933 in [13]; -0.342 in [15]; -0.307 in experiment [16]; -0.87 in [17]. Besides, the composite z-score in experiment [18] is -0.961; in experiment [19], -0.375; in experiment [20], 0.534. Besides, the z-score in experiment [2] is 0.853 (inactive); in experiment [3], 0.668 (inactive); in [4], -0.148 (inactive); in experiment [6] it was 0.924 (inactive); in experiment [14] it was 0.844 (inactive).

Take `COC(=O)[C@@]1(Cc2ccccc2)[C@H]2c3cc(C(=O)N(C)C)n(CCc4ccc(O)c(OC)c4)c3C[C@H]2CN1C(=O)c1ccccc1`: the composite z-score was -0.26 in experiment [1]; 0.47 in experiment [5]; 0.425 in [7]; 0.374 in [8]; 0.489 in experiment [9]; 0.992 in experiment [10]. For the same molecule, the composite z-score was found to be 0.0108 in experiment [11]; 1.32 in experiment [12]; 0.379 in experiment [13]; 0.626 in [15]; 0.652 in experiment [16]; 0.569 in experiment [17]. Further, the composite z-score in [18] was 0.37; in experiment [19], 0.358; in [20], -0.0861. The z-score in [2] is 0.031 (inactive); in experiment [3], -0.0531 (inactive); in [4] it was 0.409 (inactive); in experiment [6] it was -0.452 (inactive); in experiment [14], 0.905 (inactive).
